# Measured values as given in ChEMBL document CHEMBL1961873, “Compounds: GSK PKIS; Assays: Nanosyn kinase panel” (2012).
# “And” between values parts separate entries of the source, which are not always exact repeats. Equal entries are not always repeated.
# Key:
# [1] = target: Tyrosine-protein kinase SYK (Homo sapiens) (UniProt P43405); conditions: at 1 µM
# [2] = target: T1, Tyrosine-protein kinase Tec (Homo sapiens) (UniProt P42680); conditions: at 0.1 µM
# T1 sequence (whole entry): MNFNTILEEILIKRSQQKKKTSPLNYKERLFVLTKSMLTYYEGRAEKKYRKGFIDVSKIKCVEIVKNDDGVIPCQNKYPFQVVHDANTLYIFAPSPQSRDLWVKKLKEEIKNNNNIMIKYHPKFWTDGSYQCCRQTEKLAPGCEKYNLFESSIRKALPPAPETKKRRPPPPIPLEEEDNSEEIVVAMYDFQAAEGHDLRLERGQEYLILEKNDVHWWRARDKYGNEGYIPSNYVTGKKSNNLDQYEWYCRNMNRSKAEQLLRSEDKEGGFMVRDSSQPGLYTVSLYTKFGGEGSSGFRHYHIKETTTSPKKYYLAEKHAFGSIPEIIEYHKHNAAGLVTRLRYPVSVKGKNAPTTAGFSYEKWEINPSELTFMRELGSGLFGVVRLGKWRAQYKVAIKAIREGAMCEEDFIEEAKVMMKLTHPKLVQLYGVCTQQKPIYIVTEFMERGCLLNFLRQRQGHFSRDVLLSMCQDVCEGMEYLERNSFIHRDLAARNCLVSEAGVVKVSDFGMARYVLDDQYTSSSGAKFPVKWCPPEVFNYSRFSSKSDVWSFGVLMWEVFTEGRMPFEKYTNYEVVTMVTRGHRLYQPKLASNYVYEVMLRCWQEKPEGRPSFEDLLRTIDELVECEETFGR
# [3] = target: T1, Tyrosine-protein kinase Tec (Homo sapiens); conditions: at 1 µM
# [4] = target: Angiopoietin-1 receptor (Homo sapiens) (UniProt Q02763); conditions: at 0.1 µM
# [5] = target: Angiopoietin-1 receptor (Homo sapiens) (UniProt Q02763); conditions: at 1 µM
# [6] = target: T2, Non-receptor tyrosine-protein kinase TNK1 (Homo sapiens) (UniProt Q13470); conditions: at 0.1 µM
# T2 sequence (whole entry): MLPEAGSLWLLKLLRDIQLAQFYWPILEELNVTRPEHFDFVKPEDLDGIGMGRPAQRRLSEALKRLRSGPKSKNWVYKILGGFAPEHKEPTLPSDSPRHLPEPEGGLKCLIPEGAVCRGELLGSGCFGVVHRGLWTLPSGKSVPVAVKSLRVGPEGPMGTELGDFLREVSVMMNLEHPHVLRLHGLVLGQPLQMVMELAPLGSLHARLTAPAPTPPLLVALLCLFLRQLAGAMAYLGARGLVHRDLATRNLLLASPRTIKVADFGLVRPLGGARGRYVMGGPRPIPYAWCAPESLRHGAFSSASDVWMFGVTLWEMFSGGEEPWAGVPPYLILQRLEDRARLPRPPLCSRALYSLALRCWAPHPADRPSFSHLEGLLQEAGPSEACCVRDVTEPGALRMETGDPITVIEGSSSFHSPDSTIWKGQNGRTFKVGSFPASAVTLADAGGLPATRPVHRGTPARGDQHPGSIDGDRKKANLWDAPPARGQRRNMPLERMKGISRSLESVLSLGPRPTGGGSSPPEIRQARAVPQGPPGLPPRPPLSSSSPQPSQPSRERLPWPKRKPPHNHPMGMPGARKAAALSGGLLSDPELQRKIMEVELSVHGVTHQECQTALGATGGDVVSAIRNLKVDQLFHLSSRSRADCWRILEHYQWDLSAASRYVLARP
# [7] = target: T2, Non-receptor tyrosine-protein kinase TNK1 (Homo sapiens); conditions: at 1 µM
# [8] = target: Activated CDC42 kinase 1 (Homo sapiens) (UniProt Q07912); conditions: at 0.1 µM
# [9] = target: Activated CDC42 kinase 1 (Homo sapiens) (UniProt Q07912); conditions: at 1 µM
# [10] = target: High affinity nerve growth factor receptor (Homo sapiens) (UniProt P04629); conditions: at 0.1 µM;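 note: each value is a mean of replicate percent inhibition readings against TRKA kinase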
# Chain of High affinity nerve growth factor receptor (Homo sapiens) (P04629 33-796 limits assumed): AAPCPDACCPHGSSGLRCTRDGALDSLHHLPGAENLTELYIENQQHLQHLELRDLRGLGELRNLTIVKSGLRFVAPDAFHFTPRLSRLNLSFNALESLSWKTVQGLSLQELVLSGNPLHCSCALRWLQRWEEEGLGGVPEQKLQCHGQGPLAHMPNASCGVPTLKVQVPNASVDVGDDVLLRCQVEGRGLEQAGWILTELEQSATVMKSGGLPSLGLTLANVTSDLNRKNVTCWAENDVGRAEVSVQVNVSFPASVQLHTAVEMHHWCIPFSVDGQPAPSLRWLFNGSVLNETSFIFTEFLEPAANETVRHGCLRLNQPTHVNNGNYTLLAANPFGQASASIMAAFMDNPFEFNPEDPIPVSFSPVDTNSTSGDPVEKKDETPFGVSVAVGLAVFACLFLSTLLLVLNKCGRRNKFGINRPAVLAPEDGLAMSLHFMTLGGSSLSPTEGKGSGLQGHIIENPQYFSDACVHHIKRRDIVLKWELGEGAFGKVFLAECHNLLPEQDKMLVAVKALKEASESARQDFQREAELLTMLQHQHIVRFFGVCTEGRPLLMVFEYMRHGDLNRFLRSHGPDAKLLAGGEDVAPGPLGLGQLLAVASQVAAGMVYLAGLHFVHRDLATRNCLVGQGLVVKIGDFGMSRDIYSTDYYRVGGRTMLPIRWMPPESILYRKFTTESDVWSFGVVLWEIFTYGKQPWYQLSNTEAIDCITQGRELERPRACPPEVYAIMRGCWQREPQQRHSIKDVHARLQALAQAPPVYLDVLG
# Chain of Angiopoietin-1 receptor (Homo sapiens) (Q02763 whole entry): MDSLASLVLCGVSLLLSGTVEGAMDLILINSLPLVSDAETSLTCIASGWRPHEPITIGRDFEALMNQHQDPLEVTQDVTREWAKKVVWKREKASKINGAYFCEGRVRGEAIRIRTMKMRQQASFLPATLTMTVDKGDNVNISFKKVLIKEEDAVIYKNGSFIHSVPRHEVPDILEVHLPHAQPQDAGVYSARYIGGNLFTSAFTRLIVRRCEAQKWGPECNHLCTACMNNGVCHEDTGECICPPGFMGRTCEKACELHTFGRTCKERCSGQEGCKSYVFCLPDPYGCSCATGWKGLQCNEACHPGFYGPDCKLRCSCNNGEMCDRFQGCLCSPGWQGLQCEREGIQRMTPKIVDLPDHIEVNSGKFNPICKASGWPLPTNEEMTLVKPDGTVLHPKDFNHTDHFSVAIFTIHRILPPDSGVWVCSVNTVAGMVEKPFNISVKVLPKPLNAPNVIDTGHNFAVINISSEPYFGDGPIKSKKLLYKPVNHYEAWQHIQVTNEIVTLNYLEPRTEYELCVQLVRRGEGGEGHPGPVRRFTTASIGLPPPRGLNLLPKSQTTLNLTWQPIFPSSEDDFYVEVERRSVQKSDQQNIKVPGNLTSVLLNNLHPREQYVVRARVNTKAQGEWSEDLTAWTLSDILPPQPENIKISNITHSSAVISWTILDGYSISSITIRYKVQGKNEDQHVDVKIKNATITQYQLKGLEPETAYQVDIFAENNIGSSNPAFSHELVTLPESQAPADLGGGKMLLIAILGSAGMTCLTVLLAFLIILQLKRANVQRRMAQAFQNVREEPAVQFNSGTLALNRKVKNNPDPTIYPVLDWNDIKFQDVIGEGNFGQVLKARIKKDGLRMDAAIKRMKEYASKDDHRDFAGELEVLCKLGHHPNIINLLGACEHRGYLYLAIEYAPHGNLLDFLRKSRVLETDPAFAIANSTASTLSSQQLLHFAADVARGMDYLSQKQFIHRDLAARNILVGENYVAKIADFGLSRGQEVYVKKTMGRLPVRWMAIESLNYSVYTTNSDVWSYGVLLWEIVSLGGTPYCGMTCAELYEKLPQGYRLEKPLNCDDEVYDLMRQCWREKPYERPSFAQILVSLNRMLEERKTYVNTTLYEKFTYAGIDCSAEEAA
# Chain of Activated CDC42 kinase 1 (Homo sapiens) (Q07912 whole entry, looked up): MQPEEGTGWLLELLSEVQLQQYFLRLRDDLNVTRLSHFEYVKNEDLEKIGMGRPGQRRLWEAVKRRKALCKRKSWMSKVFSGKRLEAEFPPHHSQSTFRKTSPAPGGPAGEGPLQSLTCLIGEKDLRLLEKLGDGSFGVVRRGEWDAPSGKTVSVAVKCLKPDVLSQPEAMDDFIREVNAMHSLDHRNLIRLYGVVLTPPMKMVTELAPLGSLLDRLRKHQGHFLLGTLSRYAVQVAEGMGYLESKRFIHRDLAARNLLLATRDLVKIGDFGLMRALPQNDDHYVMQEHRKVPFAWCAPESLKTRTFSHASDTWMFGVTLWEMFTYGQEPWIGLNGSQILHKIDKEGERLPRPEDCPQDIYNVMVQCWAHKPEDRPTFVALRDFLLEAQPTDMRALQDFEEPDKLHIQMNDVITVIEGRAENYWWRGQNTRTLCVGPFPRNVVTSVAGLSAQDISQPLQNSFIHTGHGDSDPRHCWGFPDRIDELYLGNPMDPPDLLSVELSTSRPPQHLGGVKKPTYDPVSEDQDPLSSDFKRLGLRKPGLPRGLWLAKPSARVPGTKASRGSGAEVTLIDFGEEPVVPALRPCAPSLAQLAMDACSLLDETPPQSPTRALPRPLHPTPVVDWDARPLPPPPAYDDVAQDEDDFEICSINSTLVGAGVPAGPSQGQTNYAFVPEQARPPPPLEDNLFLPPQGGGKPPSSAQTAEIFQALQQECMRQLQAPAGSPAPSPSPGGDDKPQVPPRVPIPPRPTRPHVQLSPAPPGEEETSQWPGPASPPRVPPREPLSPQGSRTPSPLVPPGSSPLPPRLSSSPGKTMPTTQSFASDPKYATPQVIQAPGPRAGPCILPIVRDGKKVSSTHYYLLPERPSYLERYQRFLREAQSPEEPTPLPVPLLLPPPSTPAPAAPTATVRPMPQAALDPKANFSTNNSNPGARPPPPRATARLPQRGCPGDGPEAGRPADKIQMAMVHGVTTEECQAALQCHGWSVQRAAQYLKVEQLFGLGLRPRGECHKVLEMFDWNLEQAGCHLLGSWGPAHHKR
Compound,inhibition [1],inhibition [2],inhibition [3],inhibition [4],inhibition [5],inhibition [6],inhibition [7],inhibition [8],inhibition [9],inhibition [10]
Nc1nccc(-c2c(-c3ccc(F)cc3)ncn2C2CCNCC2)n1,-2.74% and 1.45%,-2.4% and 0.94%,-2.93% and 2.08%,-0.35% and 2.75%,1.51% and 1.25%,-6.18% and -1.13%,-2.86% and -0.41%,-1.87% and 0.84%,-2.1% and 1.2%,-1.68% and 4.53%
O=C(Nc1n[nH]c2nnc(-c3cccnc3)cc12)C1CC1,0.88%,0.17%,3.48%,1.38%,1.88%,-1.13%,0.09%,0.32%,1.68%,0.12%
CS(=O)(=O)CCNCc1ccc(-c2ccc3ncnc(Nc4ccc(OCc5cccc(C(F)(F)F)c5)cc4)c3c2)o1,-0.03%,6.62%,4.52%,3.37%,4.84%,0.64%,5.33%,0.49%,0.96%,2.16%
COc1ccccc1-c1cc(/C=C2\C(=O)Nc3ncc(Br)cc32)cc(Br)c1O,-0.96%,4.41%,10.3%,4.42%,6.14%,40.2%,80.4%,1.04%,0.66%,9.43%
Cc1cc(O)cc(C)c1/C=C/c1cncc(C(N)=O)c1,0.5%,5.81%,32.2%,2.45%,5.29%,4.23%,14.4%,1.58%,6.06%,4.13%
Cc1cc(O)cc(C)c1/C=C/c1cncc(C(=O)OC(C)(C)C)c1,0.64%,5.96%,30.2%,2.09%,3.67%,2.08%,15.7%,1.33%,4.9%,3.36%
CCS(=O)(=O)c1ccc(OC)c(Nc2ncc(-c3cccc(F)c3)o2)c1,1.66%,9.86%,37.2%,4.21%,14.1%,27.4%,76.5%,2.97%,13.2%,6.84%
CS(=O)(=O)CCNCc1ccoc1-c1ccc2ncnc(Nc3ccc(OCc4ccccc4)cc3)c2c1,0.23%,0.03%,3.04%,1.86%,4.86%,1.08%,5.74%,0.06%,0.6%,1.31%
CC1=C(C(=O)Nc2ccc3[nH]ncc3c2)C(c2ccc(F)cc2)N=C(c2ccc(C(F)(F)F)nc2)N1 (stereo not given),0.81%,3.03%,7.4%,2.65%,2.49%,1.86%,7.12%,1.17%,1.16%,4.01%
COc1ccc(Nc2ncc(-c3ccccc3)o2)cc1OC,0.42%,2.91%,9.41%,2.1%,8.87%,5.16%,26.8%,-0.28%,2.05%,-1.61%
CCCNc1cccc(-n2ncc3c(N/N=C/c4ccncc4)ncnc32)c1,-2.86%,2.52%,7.76%,8.93%,36.2%,9.78%,48%,0.38%,3.51%,-0.62%
c1ccc(-c2n[nH]cc2-c2ccnc(-c3ccc(OCCn4ccnc4)cc3)c2)nc1,0.33%,0.42%,0.73%,0.28%,3.93%,-0.4%,5.89%,-0.42%,0.83%,2.17%
O=C(O[C@H]1CN[C@H](C#Cc2cc3ncnc(Nc4ccc5c(ccn5Cc5cc(F)ccc5F)c4)c3s2)C1)N1CCOCC1,0.11%,4.74%,7.34%,3.18%,10.8%,2.48%,1.5%,0.66%,0.98%,1.93%
CS(=O)(=O)CCNCc1ccc(-c2ccc3ncnc(Nc4ccc(OCc5ccccc5)cc4)c3c2)o1,-0.71%,1.49%,7.43%,1.24%,4.15%,3.51%,16.6%,1.73%,2.69%,1.91%
CNC(=O)c1cncc(/C=C/c2ccccc2C)c1,-0.24%,6.1%,16.4%,1.59%,-0.24%,3.86%,20.7%,1.54%,8.09%,3.97%
Cc1ccc(-c2cc3c(NC(=O)C4CC4)ncnc3o2)cc1,-1.6%,5.2%,13.1%,3.09%,4.4%,3.37%,6.56%,1.58%,4.37%,4.74%

Compound,inhibition [1],inhibition [2],inhibition [3],inhibition [4],inhibition [5],inhibition [6],inhibition [7],inhibition [8],inhibition [9],inhibition [10]
Cc1nnc(-c2cccc(-c3ccc(C(=O)NCC4CC4)cc3)c2)o1,-0.72%,5.71%,6.71%,2.51%,2.87%,2.91%,11.3%,1.67%,2.25%,3.31%
COC(=O)Nc1nc2cc(Oc3ccc(NC(=O)Nc4ccccc4)cc3)ccc2[nH]1,0.09%,1.83%,1.84%,5.37%,9.24%,2.64%,4.12%,0.69%,1.18%,2.62%
COc1ccc2ncn(-c3cc(O[C@H](C)c4ccccc4C(F)(F)F)c(C(N)=O)s3)c2c1,0.76%,1.04%,-0.18%,1.94%,4.83%,1.54%,19.8%,0.19%,2.86%,-0.31%
NS(=O)(=O)c1ccc(N/N=C2\C(=O)Nc3cccc(CCc4ccncc4)c32)cc1,-2.6%,-0.23%,4.92%,0.8%,3.33%,12.8%,14.7%,0.97%,1.34%,6.26%
O=C(O[C@H]1CN[C@H](C#Cc2cc3ncnc(Nc4ccc5c(cnn5Cc5ccccc5)c4)c3s2)C1)N1CCOCC1,0.67%,2.33%,2.89%,0.41%,5.18%,0.45%,9.52%,-0.92%,-1.03%,-1.24%
NC(=O)c1ccc2c(-c3ccnc(NCCCO)n3)c(-c3ccc(F)cc3)nn2c1,-0.6%,5.81%,16.1%,5.27%,6.83%,4.67%,2.83%,0.88%,5%,3.75%
CNC(=O)c1sc(-n2cnc3cc(OC)c(OC)cc32)cc1OCc1ccccc1C(F)(F)F,-4%,1.74%,9.64%,2.19%,9.86%,4.58%,29.1%,1.43%,4.41%,1.34%
COc1cc(N2CCN(C(C)C)CC2)ccc1Nc1nc(Nc2cccc(F)c2C(=O)O)c2cc[nH]c2n1,-7.57%,4.02%,5.87%,2.04%,5.53%,8.72%,53.4%,1.91%,5.95%,4.69%
NS(=O)(=O)c1cccc(N/C=C2\C(=O)Nc3ccccc32)c1,-1.66%,4.94%,7.41%,4.12%,8.33%,3.06%,5.85%,0.36%,1.26%,4.69%
CCS(=O)(=O)c1ccc(OC)c(Nc2ncc(-c3cccc(C(C)=O)c3)o2)c1,-2.16%,6.22%,26.6%,2.09%,9.26%,15.3%,66.9%,1.65%,6.5%,4.29%
Nc1nonc1-c1nc2cnccc2n1C1CC1,-1.65% and 0.1%,4.66% and -0.83%,7.39% and -0.23%,1.33% and 1.27%,5.19% and 4.75%,3.99% and 1.62%,9.35% and 9.64%,1.76% and 0.5%,3.72% and 0.02%,3.67% and -0.15%
CN1CCN(Cc2ccc(-c3cc4ncnc(Nc5ccc(OCc6cccc(F)c6)c(Cl)c5)c4s3)o2)CC1,-0.79% and 0.39%,0.53% and 4.75%,4.67% and 6.65%,4.14% and 4.04%,16.7% and 17.8%,2.88% and 6.1%,18.5% and 23.1%,1.15% and 2.06%,2.33% and 3.5%,1.64% and -0.7%
CCN1CCC(C(=O)Nc2n[nH]c3nnc(-c4cccc(F)c4F)cc23)CC1,0.2%,-1.63%,0.37%,1.84%,2.91%,1.54%,0.05%,-0.13%,0.07%,1.95%
COc1cc2c(cc1Nc1nc(Nc3cccc(F)c3C(N)=O)c3cc[nH]c3n1)N(C(=O)CN1CCN(C(C)C)CC1)CC2,3.08%,5.26%,1.94%,4.46%,2.66%,3.48%,22.4%,1.09%,5.91%,1.48%
CCOc1ccc2c(-c3ccnc(Nc4cc(OC)cc(C(F)(F)F)c4)n3)cnn2n1,-0.62%,2.25%,7.24%,7.37%,13.5%,2.46%,12.4%,0.16%,1.19%,0.62%
